Source: PubChem BioAssay (NCI)
Where “and” joins values, the source holds several entries; their conditions need not be identical. Identical values can stand only once. The panel holds about 83,000 compounds, 20% with a hit somewhere; the sample as a whole holds those more often.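 In brief: 96-well plates, 48 h treatment, single concentration, percent growth endpoint.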 Calls of active or inactive are those of the source. How the source made its calls: active means growth percent below 10; inactive means the rest.

Tests used:
Experiment in all cases: NCI-60 one-dose screen, 48 h (100 = growth as untreated, 0 = no growth, -100 = all killed)
Details in all cases: 10 µM unless noted
HCT-15 colon = system: HCT-15 colon
HT29 colon = system: HT29 colon
SNB-75 CNS = system: SNB-75 CNS
SNB-19 CNS = system: SNB-19 CNS
U251 CNS = system: U251 CNS
PC-3 prostate = system: PC-3 prostate
SK-MEL-5 melanoma = system: SK-MEL-5 melanoma
UACC-62 melanoma = system: UACC-62 melanoma
LOX IMVI melanoma = system: LOX IMVI melanoma
SK-MEL-28 melanoma = system: SK-MEL-28 melanoma
SK-MEL-2 melanoma = system: SK-MEL-2 melanoma
EKVX NSCLC = system: EKVX NSCLC
SN12C renal = system: SN12C renal
UO-31 renal = system: UO-31 renal
TK-10 renal = system: TK-10 renal
ACHN renal = system: ACHN renal
CAKI-1 renal = system: CAKI-1 renal
A498 renal = system: A498 renal
CCRF-CEM leukemia = system: CCRF-CEM leukemia
MOLT-4 leukemia = system: MOLT-4 leukemia

SMILES	growth (HCT-15 colon)	growth (HT29 colon)	growth (SNB-75 CNS)	growth (SNB-19 CNS)	growth (U251 CNS)	growth (PC-3 prostate)	growth (SK-MEL-5 melanoma)	growth (UACC-62 melanoma)	growth (LOX IMVI melanoma)	growth (SK-MEL-28 melanoma)	growth (SK-MEL-2 melanoma)	growth (EKVX NSCLC)	growth (SN12C renal)	growth (UO-31 renal)	growth (TK-10 renal)	growth (ACHN renal)	growth (CAKI-1 renal)	growth (A498 renal)	growth (CCRF-CEM leukemia)	growth (MOLT-4 leukemia)
COc1ccc(-c2cc(-c3cc(C(C)C)c(O)cc3C)nn2-c2ccc(S(N)(=O)=O)cc2)cc1	3.06% (active)	88.4% (inactive)	-0.16% (active)	30% (inactive)	14.4% (inactive)	49.3% (inactive)	48.6% (inactive)	21.5% (inactive)	22.6% (inactive)	58.8% (inactive)	54.7% (inactive)	61.1% (inactive)	16% (inactive)	39.1% (inactive)	58% (inactive)	55.8% (inactive)	63.9% (inactive)	87.7% (inactive)	12.2% (inactive)	14.7% (inactive)
COc1ccc(-c2cc(C(=O)Oc3ccc(C=O)cc3OC)nn2-c2ccc(S(C)(=O)=O)cc2)cc1	81.9% (inactive)	110% (inactive)	99.9% (inactive)	94.5% (inactive)	101% (inactive)	90.7% (inactive)	98% (inactive)	88% (inactive)	90.1% (inactive)	117% (inactive)	110% (inactive)	98% (inactive)	90.7% (inactive)	78.2% (inactive)	147% (inactive)	106% (inactive)	98.3% (inactive)	126% (inactive)	83.6% (inactive)	86.6% (inactive)
COc1ccc(C2=NN(C(=O)[C@H]3[C@@H](c4ccco4)c4sc(=O)[nH]c4S[C@@H]3C)C(c3ccc4ccccc4c3)C2)cc1 (stereo not given in full)	12% (inactive)	15.3% (inactive)	50.8% (inactive)	39.8% (inactive)	19.5% (inactive)	28.6% (inactive)	36.5% (inactive)	29% (inactive)	31.3% (inactive)	32% (inactive)	32.3% (inactive)	23.2% (inactive)	39% (inactive)	19.5% (inactive)	50.4% (inactive)	16% (inactive)	20.7% (inactive)	102% (inactive)	6.09% (active)	12% (inactive)
C=CCSc1nnc(-c2ccc(-c3nc4ccccc4[nH]3)cc2)o1	51.3% (inactive)	69.5% (inactive)	74% (inactive)	79.7% (inactive)	84% (inactive)	57.5% (inactive)	50.6% (inactive)	73.9% (inactive)	73.9% (inactive)	85.6% (inactive)	95% (inactive)	71.5% (inactive)	83.8% (inactive)	56.1% (inactive)	87.7% (inactive)	78.1% (inactive)	63.9% (inactive)	113% (inactive)	32.6% (inactive)	38.1% (inactive)
O=C(CSc1nc2sc3c(c2c(=O)n1-c1ccc(Cl)cc1)CCCC3)N/N=C/C=C/c1ccccc1	-57.6% (active)	-19.3% (active)	-23.2% (active)	27% (inactive)	-76.4% (active)	-17.4% (active)	-95.2% (active)	-79.9% (active)	31.7% (inactive)	-80.1% (active)	-29.3% (active)	39.7% (inactive)	15.4% (inactive)	85.1% (inactive)	-19% (active)	25.3% (inactive)	38.5% (inactive)	-40.8% (active)	-33.7% (active)	-24.4% (active)
O=C(c1cc2cc(OCCCN3CCC3)ccc2[nH]1)N1C[C@@H](CCl)c2c1cc(OCc1ccccc1)c1ccccc21	-21.1% (active)	-25.2% (active)	-79.5% (active)	-12.1% (active)	-80.7% (active)	-21.4% (active)	-23.2% (active)	-82.6% (active)	-94.2% (active)	-45.8% (active)	-93.4% (active)	-46% (active)	-40.1% (active)	-84.6% (active)	-3.9% (active)	-96.8% (active)	-84.6% (active)	-25.3% (active)	-18.2% (active)	-15.4% (active)
Cc1cn(-c2cc(NC(=O)c3ccc(C)c(-n4cc(-c5cnc6cccnn56)nn4)c3)cc(C(F)(F)F)c2)cn1	84.8% (inactive)	7.41% (active)	122% (inactive)	109% (inactive)	44.3% (inactive)	102% (inactive)	53.9% (inactive)	11.3% (inactive)	26.8% (inactive)	23.5% (inactive)	64.9% (inactive)	98.9% (inactive)	85.9% (inactive)	58.2% (inactive)	111% (inactive)	85.7% (inactive)	94.7% (inactive)	185% (inactive)	54.6% (inactive)	38.9% (inactive)
COc1ccc(C2=Nc3c(N)nc(N)nc3NC(c3ccc(Oc4nc(Nc5ccc(F)cc5)nc(N(C)C)n4)c(OC)c3)C2)cc1 (stereo not given)	48.7% (inactive)	46.4% (inactive)	51% (inactive)	76.5% (inactive)	65.3% (inactive)	49.1% (inactive)	51.5% (inactive)	98.3% (inactive)	63.1% (inactive)	93.2% (inactive)	92.4% (inactive)	67.2% (inactive)	90.2% (inactive)	52.5% (inactive)	86.4% (inactive)	99% (inactive)	58% (inactive)	68.9% (inactive)	50.1% (inactive)	18.4% (inactive)
Cc1ccc(C2CC(c3ccc(NC(=S)Nc4ccccc4)cc3)=NN2c2ccc(S(N)(=O)=O)cc2)cc1 (stereo not given)	4.26% (active)	1.32% (active)	21.4% (inactive)	23.1% (inactive)	5.8% (active)	7.16% (active)	27.9% (inactive)	17% (inactive)	14.9% (inactive)	-57.7% (active)	13.4% (inactive)	9.1% (active)	28.3% (inactive)	3.53% (active)	21.6% (inactive)	-33.2% (active)	-10.6% (active)	76.4% (inactive)	14.5% (inactive)	25.8% (inactive)
COc1cccc(/C=C/c2nc3ccccc3c(=O)n2CC(=O)Nc2ccccc2)c1	67.8% (inactive)	58.5% (inactive)	-35.9% (active)	40.4% (inactive)	7.15% (active)	76.1% (inactive)	73.6% (inactive)	67.2% (inactive)	26.8% (inactive)	76.5% (inactive)	81% (inactive)	85.1% (inactive)	17.6% (inactive)	-24.8% (active)	11.7% (inactive)	-15.6% (active)	72.3% (inactive)	28% (inactive)	90.1% (inactive)	94.2% (inactive)
COc1ccccc1/C=C/c1cccc(NC(=S)NCCCCN(C)C)c1	-100% (active)	-59% (active)	-80.1% (active)	-84.1% (active)	-64.7% (active)	-46.9% (active)	-97% (active)	-98.5% (active)	-98.4% (active)	-98.8% (active)	-81.4% (active)	-91.7% (active)	-96.6% (active)	-84.9% (active)	-82.7% (active)	-100% (active)	-87.8% (active)	-65.9% (active)	-38.8% (active)	-32.9% (active)
O=C(CCl)Nc1ccc(C(=O)/C=C/c2cc3ccccc3nc2Cl)cc1	-85.4% (active) and 19.7% (inactive)	2.8% (active) and 65% (inactive)	51.2% (inactive) and 68% (inactive)	-80% (active) and 46.6% (inactive)	-83.8% (active) and 39.7% (inactive)	11.1% (inactive) and 56.4% (inactive)	-78.4% (active) and 62.4% (inactive)	-33.3% (active) and 12.9% (inactive)	-97.9% (active) and 3.63% (active)	-69.5% (active) and 46.2% (inactive)	-3.09% (active) and 60% (inactive)	-5.66% (active) and 36.7% (inactive)	-74.1% (active) and 39.4% (inactive)	-98.1% (active) and 1.88% (active)	49.1% (inactive) and 74.8% (inactive)	-99.2% (active) and 9.77% (active)	-43.5% (active) and 11.1% (inactive)	116% (inactive) and 193% (inactive)	-23.1% (active) and 5.66% (active)	-46% (active) and 18.3% (inactive)
Cc1nn(-c2ccccc2)c2nc(C)n(C(=O)N/N=C/c3ccccc3)c(=O)c12	107% (inactive)	106% (inactive)	62.3% (inactive)	87% (inactive)	95.5% (inactive)	92.7% (inactive)	103% (inactive)	92.6% (inactive)	96.8% (inactive)	105% (inactive)	105% (inactive)	94.4% (inactive)	97.9% (inactive)	74.1% (inactive)	123% (inactive)	94.9% (inactive)	76.9% (inactive)	112% (inactive)	96.3% (inactive)	102% (inactive)
Cn1cc(-c2cc(N)n3nc(-c4c[nH]c5ccc(Cl)cc45)cc3n2)c2cccnc21	-56.7% (active)	-44.7% (active)	-57.5% (active)	-78.3% (active)	-82% (active)	-51.6% (active)	-97.4% (active)	-86.4% (active)	-93.6% (active)	-93.7% (active)	81% (inactive)	-71.9% (active)	-80% (active)	-77.5% (active)	-85.9% (active)	-98.8% (active)	-62.3% (active)	-79.7% (active)	-34.8% (active)	-37.8% (active)
CCCSc1nnc(-c2sc3nc4ccccc4n3c2C)o1	99.2% (inactive)	110% (inactive)	95.6% (inactive)	99.8% (inactive)	113% (inactive)	105% (inactive)	98.5% (inactive)	94.5% (inactive)	113% (inactive)	110% (inactive)	105% (inactive)	103% (inactive)	105% (inactive)	82.3% (inactive)	124% (inactive)	104% (inactive)	104% (inactive)	110% (inactive)	107% (inactive)	92.3% (inactive)
